From PubChem BioAssay (NCATS) come the findings set out here.

Structures are written as SMILES. Inconclusive results are not listed. Values without a mark were called inactive. Some of the results follow. Activity calls are given as the source filed them. The call rests on the fitted dose curve; in most records, active means well fitted curve in the direction sought with a large enough effect; inconclusive means small, poorly fitted or top-dose-only effect, or another doubt; inactive means no such curve, though single readings can be large; an effect the other way counts as inactive or inconclusive.

The target in assay [1] is Rap guanine nucleotide exchange factor 3 (Homo sapiens) (UniProt O95398). Nature of the assay: Confirmatory qHTS for antagonist of cAMP-regulated guanine nucleotide exchange factor 3 (EPAC1) (AID 1645880). Further: nearly all actives have a fitted effect of over 55% in size. Further: potency means the concentration at half of the fitted maximal effect.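 On activity, negative = inhibition: plate controls were DMSO only for no effect and full effect of the ATA control for full effect.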 As to conditions: EPAC1 Rap1B-BODIPY-GDP exchange, fluorescence; activity, negative = inhibition: at 115 µM (top of the series). Summed up:
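Nucleotide exchange uses 100 nM EPAC1, 250 nM RAP1B-BODIPY-GDP and 50 uM GDP, with compounds in a concentration-titration series. After 5 min at room temperature, fluorescence (480 nm ex/540 nm em) is read every 5 min for 30 min. Data are normalized to control ATA and DMSO.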
For orientation: Quantitative high-throughput screening tests each substance at several concentrations.

The target is the same in assay [2]. Briefly: Confirmatory qHTS for agonist of cAMP-regulated guanine nucleotide exchange factor 3 (EPAC1) (AID 1645881).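 Further: EPAC1 catalysed release of BODIPY-GDP from Rap1B seen as fluorescence loss; 100% = effect of cAMP agonist control; nearly all actives have a fitted effect of over 75% in size.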
Assay [3] concerns the target Rap guanine nucleotide exchange factor 4 (Homo sapiens) (UniProt Q8WZA2). Briefly: Confirmatory qHTS for agonist of cAMP-regulated guanine nucleotide exchange factor 4 (EPAC2) (AID 1645884).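 Further: nucleotide exchange releases bodipy-GDP from Rap1 and this lowers its fluorescence; on the % scale 0 is the no-effect control and ±100 the full control effect; nearly all actives have a fitted effect of over 65% in size.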
The target is the same in assay [4]. Nature of the assay: Confirmatory qHTS for antagonist of cAMP-regulated guanine nucleotide exchange factor 4 (EPAC2) (AID 1645885). Further: nearly all actives have a fitted effect of over 25% in size. Further: potency means the concentration at half of the fitted maximal effect.
For assay [5], the target named is Rap guanine nucleotide exchange factor 3 (Homo sapiens) (UniProt O95398). Nature of the assay: Counterscreen qHTS for agonist of cAMP-regulated guanine nucleotide exchange factor 3 (EPAC1) (AID 1645889). Further: % of control where 0% means no effect; nearly all actives have a fitted effect of over 40% in size. In a few lines: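 Rap1B–BODIPY-GDP (250 nM) with 50 uM GDP; compounds pin-transferred to 9.74 nM–152 uM final (activator) or from 7.32 nM upwards (inhibitor). Fluorescence Ex/Em 480/540 nm read at 5 and 30 min, then after adding cAMP or buffer, at room temperature.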
Rap guanine nucleotide exchange factor 3 (Homo sapiens), sequence (O95398 whole entry, looked up): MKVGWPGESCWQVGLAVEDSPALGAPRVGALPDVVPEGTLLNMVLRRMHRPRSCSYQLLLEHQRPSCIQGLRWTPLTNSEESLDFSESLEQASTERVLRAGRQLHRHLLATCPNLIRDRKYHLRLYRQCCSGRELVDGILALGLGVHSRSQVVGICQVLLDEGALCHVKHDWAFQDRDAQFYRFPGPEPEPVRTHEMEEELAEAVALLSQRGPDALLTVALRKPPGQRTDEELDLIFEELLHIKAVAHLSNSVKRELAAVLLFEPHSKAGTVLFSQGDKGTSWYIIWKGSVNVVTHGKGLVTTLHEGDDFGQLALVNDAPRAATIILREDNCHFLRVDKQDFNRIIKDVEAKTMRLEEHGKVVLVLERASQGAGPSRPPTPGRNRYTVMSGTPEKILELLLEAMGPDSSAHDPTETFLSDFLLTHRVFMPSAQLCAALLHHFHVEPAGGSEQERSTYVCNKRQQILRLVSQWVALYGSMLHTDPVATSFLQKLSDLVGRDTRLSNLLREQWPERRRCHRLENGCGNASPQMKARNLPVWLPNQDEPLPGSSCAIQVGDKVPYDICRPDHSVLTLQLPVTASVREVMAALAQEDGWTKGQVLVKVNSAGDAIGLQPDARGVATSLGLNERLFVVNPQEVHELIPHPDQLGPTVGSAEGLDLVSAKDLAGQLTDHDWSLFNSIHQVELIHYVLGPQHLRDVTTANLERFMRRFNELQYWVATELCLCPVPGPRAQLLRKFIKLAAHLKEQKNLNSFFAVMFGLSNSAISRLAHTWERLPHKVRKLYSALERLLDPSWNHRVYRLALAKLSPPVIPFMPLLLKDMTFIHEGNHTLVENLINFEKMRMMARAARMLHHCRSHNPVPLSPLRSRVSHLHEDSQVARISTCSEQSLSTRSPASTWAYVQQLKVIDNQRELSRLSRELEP
(A counterscreen serves to expose hits that act by an unwanted route or on another target.)

The target in assay [6] is Vitamin D3 receptor (Homo sapiens) (UniProt P11473). Briefly: qHTS for Inhibitors of the vitamin D receptor (VDR): Hit Validation in Primary Screen (AID 602199). Further: potency means the concentration at half of the fitted maximal effect. As to conditions: VDR-coactivator inhibition assay, qHTS confirmation. The text has this:
(§1) The vitamin D receptor (VDR) is a ligand-activated transcription factor and is partially responsible for the regulation of the endocrine system. This includes the transcriptional regulation of genes involved in the production of the parathyroid hormone (PTH) and the regulation of the blood calcium level. High levels of PHT can cause hypercalcemia in the case of primary and tertiary hyperparathyroidism. The VDR-mediated gene regulation, activated by its ligand 1,25-dihydroxyvitamin D3 (1,25-(OH)2D3), is governed by the recruitment of coactivators. Our hypothesis is that small molecules, with the ability to inhibit the interaction between VDR and certain coactivators, are able to selectively modulate VDR-mediated transcription. […]
In a collaboration between the University of Wisconsin, Milwaukee and the NIH Chemical Genomics Center (NCGC) a HTS-compatible enzymatic assay was developed. The assay uses fluorescence polarization as its read-out to measure the inhibition between VDR and coregulator peptide SRC2-3 exerted by small molecules. […]
Four microliter of either 800nM VDR, 5uM LG19078, and […]nM SRC2-3 Alexa 647 (all final concentrations) in columns 1, 2, and 5 to 48 or […]nM SRC2-3 Alexa 647 in columns 3 and 4 are dispensed into black medium-binding solid bottom Greiner plates. […] It is then read on the Envision for a fluorescent polarization read-out (Ex 620 nm/Em 688 nm)

Assay [7] is described as follows: qHTS for Inhibitors of the vitamin D receptor (VDR): Hit Validation using a Texas Red Assay (AID 602201). Further: on the % scale 0 is the no-effect control and ±100 the full control effect. In a few lines: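 Fluorescence polarization with 1.5 uM VDR-LBD, LG19078 and 7 nM Texas Red (final). After 2 hours at ambient temperature, read at Ex 595 nm/Em 615 nm.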
In assay [8] the target is Vitamin D3 receptor (Homo sapiens) (UniProt P11473). Nature of the assay: qHTS for Inhibitors of the vitamin D receptor (VDR): Hit Validation using a Beta-Lactamase Assay (AID 602202). Further: on the % scale 0 is the no-effect control and ±100 the full control effect.
Vitamin D3 receptor (Homo sapiens), sequence (P11473 whole entry, looked up): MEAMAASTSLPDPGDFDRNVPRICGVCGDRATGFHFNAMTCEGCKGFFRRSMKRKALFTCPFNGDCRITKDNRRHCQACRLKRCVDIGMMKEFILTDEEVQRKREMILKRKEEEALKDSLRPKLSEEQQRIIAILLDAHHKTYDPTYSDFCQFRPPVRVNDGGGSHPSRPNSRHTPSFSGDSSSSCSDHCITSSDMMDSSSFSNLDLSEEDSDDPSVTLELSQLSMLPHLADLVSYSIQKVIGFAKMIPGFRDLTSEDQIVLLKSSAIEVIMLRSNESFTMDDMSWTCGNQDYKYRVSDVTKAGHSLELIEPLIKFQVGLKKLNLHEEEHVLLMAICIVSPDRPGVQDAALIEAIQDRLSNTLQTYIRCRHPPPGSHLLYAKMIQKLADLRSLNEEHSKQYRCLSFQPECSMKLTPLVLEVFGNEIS
Text: as §1
In a collaboration between the University of Wisconsin, Milwaukee and the NIH Chemical Genomics Center (NCGC) a HTS-compatible enzymatic assay was developed. The assay uses fluorescence polarization as its read-out to measure the inhibition between VDR and coregulator peptide SRC2-3 exerted by small molecules. […] Successful activation is detected by a decrease in time-resolved fluorescence resonance energy transfer (TR-FRET) caused by enzymatic cleavage of fluorescent betalactam substrate added after 24h incubation. The cleaved substrate concentration was quantified by measuring the fluorescence emission at 447 nm. […]

The nature of assay [9]: qHTS for Inhibitors of the vitamin D receptor (VDR): Hit Validation using a Cytotoxicity Assay (AID 602204).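 Further: plate controls were DMSO for no effect and high-concentration cycloheximide for full effect; nearly all actives have a fitted effect of over 75% in size.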
Text: as §1, with “transcription. Our long term objective is the application these VDR-coactivator inhibitors to study the role of VDR-coactivator binding for specific VDR regulated genes.” for “transcription.”
In a collaboration between the University of Wisconsin, Milwaukee and the NIH Chemical Genomics Center (NCGC) a HTS-compatible enzymatic assay was developed. The assay uses fluorescence polarization as its read-out to measure the inhibition between VDR and coregulator peptide SRC2-3 exerted by small molecules. […] This assay quantifies the amount of ATP generated by living cells and compounds that are active in this assay are undesirable for the project due to cytotoxicity. […]
Step 8: Read luminescence

Rap guanine nucleotide exchange factor 4 (Homo sapiens), sequence (Q8WZA2 whole entry, looked up): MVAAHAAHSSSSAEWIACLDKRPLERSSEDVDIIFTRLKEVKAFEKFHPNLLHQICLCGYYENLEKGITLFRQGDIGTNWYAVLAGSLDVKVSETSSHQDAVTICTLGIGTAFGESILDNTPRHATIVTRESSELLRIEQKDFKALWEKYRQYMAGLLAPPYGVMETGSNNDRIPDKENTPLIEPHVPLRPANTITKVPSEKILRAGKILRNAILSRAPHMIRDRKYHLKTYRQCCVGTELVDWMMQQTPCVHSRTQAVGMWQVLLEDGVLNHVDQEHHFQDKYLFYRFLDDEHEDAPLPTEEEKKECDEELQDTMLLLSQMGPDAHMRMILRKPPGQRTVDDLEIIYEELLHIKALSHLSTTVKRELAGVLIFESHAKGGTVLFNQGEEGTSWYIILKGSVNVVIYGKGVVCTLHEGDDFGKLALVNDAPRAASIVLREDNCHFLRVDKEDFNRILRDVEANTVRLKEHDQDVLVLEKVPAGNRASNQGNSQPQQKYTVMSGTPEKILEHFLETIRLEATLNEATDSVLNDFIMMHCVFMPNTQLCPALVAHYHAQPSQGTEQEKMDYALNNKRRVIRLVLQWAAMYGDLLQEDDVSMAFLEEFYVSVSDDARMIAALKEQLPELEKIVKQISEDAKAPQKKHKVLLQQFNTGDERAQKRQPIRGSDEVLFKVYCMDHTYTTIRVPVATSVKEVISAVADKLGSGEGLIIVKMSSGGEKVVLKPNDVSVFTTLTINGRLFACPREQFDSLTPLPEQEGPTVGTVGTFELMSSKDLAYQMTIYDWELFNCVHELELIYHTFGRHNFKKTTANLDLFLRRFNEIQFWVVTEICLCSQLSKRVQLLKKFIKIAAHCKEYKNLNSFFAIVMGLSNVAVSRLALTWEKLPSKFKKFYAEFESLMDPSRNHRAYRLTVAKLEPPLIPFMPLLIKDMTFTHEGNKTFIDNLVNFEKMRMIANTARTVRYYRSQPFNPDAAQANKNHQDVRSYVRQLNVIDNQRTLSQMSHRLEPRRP

On to `Nc1ncc(Br)cc1S(=O)(=O)Nc1cc(C(F)(F)F)cc(C(F)(F)F)c1`, for which the Potency in [1] was 75.7 µM (active). The Potency result in [2], in assay [3], in [4] and in assay [5] was “inactive” throughout.
Take `Cc1ccc(C)c(-n2c(CCC(=O)O)ccc2-c2ccc(Cl)cc2)c1`: the Potency entry in assay [1], in assay [2], in assay [3], in assay [4] and in assay [5] was “inactive” each time.
On to `C/C(=N\NC(=O)CC#N)c1cc2ccc(O)cc2oc1=O`, for which the Potency entry in assay [1], in assay [2] and in assay [4] was “inactive” throughout. The activation in assay [3] is 2.05% [at 17.1 µM, percent relative to cAMP agonist control]; in assay [5] it was -21% [at 30.8 µM].
Turning to `Cc1cc(C)c(Nc2cc(S(=O)(=O)O)c(N)c3c2C(=O)c2ccccc2C3=O)c(C)c1`, the Potency was 30.1 µM (active) in assay [1] and 75.7 µM (active) in assay [4]. The Potency entry in assay [2], in assay [3] and in assay [5] was “inactive” each time.
Consider `O=CN(c1ccccc1)c1ccc2ccccc2c1`, for which the Potency entry in assay [1], in assay [2] and in [4] was “inactive” each time. Also, the activation is 1.36% [at 17.1 µM, percent relative to cAMP agonist control] in assay [3] and 4.55% [at 30.8 µM] in [5].
As for `N#CCOC(=O)[C@H](Cc1c[nH]c2ccccc12)NS(=O)(=O)c1ccc(Cl)cc1`, the values for the Potency in assay [1] and in assay [4] were 37.9 µM (active) and 53.6 µM (active), respectively. The Potency result in [2], in assay [3] and in assay [5] was “inactive” throughout.
As for `Cc1cc(C)n(CCOc2ccc(Br)cc2)n1`, the Potency entry in assay [1], in assay [2] and in [4] was “inactive” in each case. Moreover, the activation in [3] is 1.04% [at 17.1 µM, percent relative to cAMP agonist control]; in assay [5] it was 4.02% [at 30.8 µM].
For `COc1ccccc1CNC(=O)C1(C)CCN1Cc1ccc(OC(F)(F)F)cc1` (centres undefined), the Potency is 67.5 µM (active) in [1] and 53.6 µM (active) in assay [4]. Further, the Potency result in [2], in [3] and in assay [5] was “inactive” throughout.
`Cc1ccc(CNC(=O)COc2ccc(C(=O)c3ccc(F)cc3)cc2)cc1`: the Potency entry in assay [1], in [2], in [3], in assay [4] and in assay [5] was “inactive” in each case.
In the case of `COc1cccc(CNC(=O)COc2cc3c(c4oc(=O)cc(C)c24)CCC(C)(C)O3)c1`, the Potency result in [1], in assay [2], in assay [3], in assay [4] and in assay [5] was “inactive” in each case.
Turning to `COC(=O)Cc1c(C)c2ccc(OC(=O)c3ccco3)cc2oc1=O`, the Potency entry in assay [1], in [2] and in assay [4] was “inactive” each time. Moreover, the activation was 7.89% [at 17.1 µM, percent relative to cAMP agonist control] in assay [3] and 4.06% [at 30.8 µM] in assay [5].
For `CC(C)CC1C(=O)N(Cc2cn(Cc3ccco3)nn2)CCS(=O)(=O)N1Cc1ccc(-c2ccc(F)cc2)cc1` (centres undefined), the Potency in [1] was 84.9 µM (active); in assay [4] it was 21.3 µM (active). Besides, the Potency result in [2], in [3] and in assay [5] was “inactive” each time.
Regarding `CC1(Cc2ccccc2OC(F)(F)F)C(=O)Nc2ccc(-c3ccsc3)cc21` (centres undefined), the Potency in assay [1] was 42.6 µM (active); in assay [4], 33.8 µM (active). For the same compound, the Potency entry in assay [2], in assay [3] and in [5] was “inactive” throughout.
Regarding `COc1ccc(C2CCc3cc4c(cc3C2=NO)OCO4)cc1OC` (centres undefined), the Potency entry in assay [1], in assay [2] and in assay [4] was “inactive” throughout. In addition, the activation in [3] was 6.77% [at 17.1 µM, percent relative to cAMP agonist control]; in [5], 14.5% [at 30.8 µM].
`Cc1cc2ccccn2c1C(=O)c1cccc(F)c1`: the Potency result in assay [1], in assay [2], in [3], in [4] and in assay [5] was “inactive” throughout.
As to `Cn1cc([C@]2(O)C(=O)Nc3ccc(OC(F)(F)F)cc32)c2ccccc21`, the Potency entry in [1], in assay [2] and in assay [4] was “inactive” in each case. In addition, the activation in assay [3] is 14.8% [at 17.1 µM, percent relative to cAMP agonist control]; in assay [5], 32.2% [at 30.8 µM].
In the case of `CCOC(=O)N1c2ccccc2Sc2ccccc21`, the Potency entry in [1], in assay [2] and in [4] was “inactive” each time. The activation in assay [3] is 4.1% [at 17.1 µM, percent relative to cAMP agonist control]; in [5], 15.6% [at 30.8 µM].
In the case of `CCCOc1ccc(/C(O)=C2/C(=O)C(=O)N(c3ccccn3)C2c2ccc(OC)cc2)cc1C` (centres undefined), in [1], the Potency is 33.8 µM (active). Further, the Potency entry in [2], in assay [3], in assay [4] and in [5] was “inactive” in each case.
On to `CC1CC1c1ccc(/C=C(\C#N)C(=O)Nc2ccc(Cl)cc2)o1` (centres undefined), for which the Potency entry in [1], in [2], in assay [3], in assay [4] and in [5] was “inactive” in each case.
As to `O=C(O)c1ccc2c(c1)C(=O)N(c1ccc(/C=C/C(=O)c3ccccc3)cc1)C2=O`, the Potency in assay [6] is 10.6 µM (active). For the same compound, the Potency result in [7], in [8] and in assay [9] was “inactive” in each case.
